Hits are enriched below; roughly 0.72% of the tested compounds scored in any of these assays.
Six1-Eya2 blk – qHTS Assay for Inhibitors of the Six1/Eya2 Interaction; Homeobox protein SIX1 (Homo sapiens) + Protein phosphatase EYA2 (Homo sapiens), …; AlphaScreen GST-Six1/His-Eya2 binding, biochemical; stronger effect = lower value; activity change, % (test concentration not listed); actives 0.56% (n = 360,000); AID 651725, 2012; in the data active = activity change below about -65%; inconclusive = mostly about -30% to -63%
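Six1/Eya2 binding was read as AlphaScreen signal after compounds were pinned into GST-Six1 plus His-tagged Eya2 (5X stock 250/500 nM) in pH 8.0 Tris/NaCl/TCEP buffer, beads added, then incubated 1 h, 37 C, dark.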
PI4K2A inh – qHTS for small molecular inhibitors of PI4K2A; purified PI4K2A, ADP-Glo luminescence, 1 h; stronger effect = lower value; AID 1346378, 2018; activity change, negative = inhibition, % at 76.9 µM; actives 0.13% (n = 420,000); Phosphatidylinositol 4-kinase type 2-alpha (Homo sapiens), Q9BTU6; in the data active = activity change below about -50%; inconclusive = mostly about -30% to -49%;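 also: -100% = wells without enzyme as full effect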
Target sequence (Q9BTU6 whole entry, looked up): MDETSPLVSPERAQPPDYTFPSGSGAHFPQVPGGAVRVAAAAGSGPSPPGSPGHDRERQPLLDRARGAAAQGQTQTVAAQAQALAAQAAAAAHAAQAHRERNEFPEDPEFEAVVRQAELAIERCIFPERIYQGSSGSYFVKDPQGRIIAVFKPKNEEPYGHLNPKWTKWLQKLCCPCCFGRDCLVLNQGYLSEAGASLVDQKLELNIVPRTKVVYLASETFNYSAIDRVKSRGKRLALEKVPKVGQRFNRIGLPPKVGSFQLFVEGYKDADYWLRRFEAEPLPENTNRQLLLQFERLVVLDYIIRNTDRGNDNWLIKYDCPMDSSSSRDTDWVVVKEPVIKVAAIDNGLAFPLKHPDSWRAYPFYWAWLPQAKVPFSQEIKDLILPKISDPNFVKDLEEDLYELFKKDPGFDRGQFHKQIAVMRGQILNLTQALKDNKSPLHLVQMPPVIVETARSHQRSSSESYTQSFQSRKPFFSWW
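PI4K2A activity was measured by ADP-Glo luminescence: enzyme (4 ug/mL stock) and phosphatidylinositol (1.2 mM stock) in Tris pH 7.5/MgCl2/EGTA/Triton X-100 buffer were reacted with ATP (300 microM stock) for one hour at ambient temperature.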
RGS4 inh – Inhibitors of Regulator of G Protein Signaling (RGS) 4: qHTS; Regulator of G-protein signaling 4 (Homo sapiens), P49798; Transcreener GDP fluorescence polarization, RGS4-accelerated GTP hydrolysis; Potency, µM (top dose mostly 114 µM), for inactives: at the top dose activity change, negative = inhibition, most hits filed as inhibitors; actives 0.039% (n = 390,000); AID 504845, 2011; also: potency is read from the fitted curve at half-maximal effect; nearly all actives have a fitted effect of over 75% in size
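MLSMR compounds (23 nl, pin-transferred) preincubated 10 min at room temperature with a 500nM (2x) first reagent, then RGS4 at 900nM (2x) plus Transcreener GDP mix added; fluorescence polarization (620/688 nm) read before and after 90 min at 30 °C.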
CtBP-E1A blk – qHTS Assay for Inhibitors of the CtBP/E1A Interaction; actives 0.49% (n = 340,000); activity change, % (concentration not given with the values); AlphaScreen GST-E1A/His-CtBP binding, 1536-well; stronger effect = lower value; CtBP / adenovirus E1A interaction (AlphaScreen); AID 651724, 2012; in the data active = activity change below about -65%; inconclusive = mostly about -30% to -63%
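Protein mix (5X: 125 nM each GST-E1A, His-CtBP) was incubated with pinned compound 2 h at 37 deg C in dark, in 50 mM Tris pH 8.0 buffer with 300 mM NaCl. Glutathione donor and nickel acceptor beads followed; AlphaScreen signal read after 1 h.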
Eya2 inh – qHTS Assay for Inhibitors of the Phosphatase Activity of Eya2; Protein phosphatase EYA2 (Homo sapiens), O00167; recombinant Eya2, OMFP fluorescence dephosphorylation (OMFP is methylfluorescein phosphate); Potency, µM (titrated, usually from 76.9 µM), for the others: top-dose activity, negative = inhibition, most hits filed as inhibitors; actives 0.006% (n = 330,000); AID 488837, 2010; also: potency is read from the fitted curve at half-maximal effect
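Eya2 protein (added as 0.2 uM solution) was preincubated with compound for 10 min at ambient temperature in 50 mM HEPES pH 7.5, 50 mM NaCl, 5 uM MgCl2, 0.05% BSA, 1 mM DTT. OMFP (added at 50 uM) then reacted 10 min; fluorescence read at 485/525 nm.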
USP2a inh – qHTS Assay for Inhibitors of Ubiquitin-specific Protease USP2a Using CHOP2 as the Reporter. Ubiquitin carboxyl-terminal hydrolase 2 (Homo sapiens), O75604. USP2 core, Ub-CHOP2 coupled fluorogenic reporter, 485/531. Potency, µM (top dose mostly 38.3 µM), for inactives: at the top dose activity change, negative = inhibition, hits mostly inhibitors. actives 0.01% (n = 330,000). AID 463254, 2010;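 also: potency is read from the fitted curve at half-maximal effect; plate controls were DMSO wells for no effect and full inhibition by NEM control for full effect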
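USP2 core (10nM final) preincubated 30min RT with compound in 20mM Tris-HCl pH 8.0, 2mM CaCl2, 2mM beta-mercaptoethanol, 0.05% CHAPS; 25nM Ub-CHOP2 plus 25nM reporter substrate added, fluorescence (Ex485/Em531) read after 60min.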
The depositor's hits bear a star; [ ] = dose if it differs, or a comment. Unless noted, calls follow the shape of the dose curve; as a rule, active = well fitted curve in the direction sought with a large enough effect; inconclusive = small, poorly fitted or top-dose-only effect, or another doubt; inactive = no such curve, though single readings can be large; an effect the other way counts as inactive or inconclusive. Unless noted, % is scaled to controls: 0 for no effect and ±100 for the full control effect.

How did COc1cc(OC)cc(C(=O)NNC(=O)c2ccc3ccccc3n2)c1 do in these assays?
Six1-Eya2 blk: -13; PI4K2A inh: 7; RGS4 inh: -13%; CtBP-E1A blk: -3; Eya2 inh: -7%; USP2a inh: 0%

How did Cc1[nH]nc2c1C(c1ccco1)C(C#N)=C(N)O2 (stereo unspecified) do in these assays?
Six1-Eya2 blk: -1; PI4K2A inh: 6; RGS4 inh: -4%; CtBP-E1A blk: -23; Eya2 inh: 14%; USP2a inh: 3%

What do the screens show for `CN(C)c1ccc(CNC(=O)C2CCN(c3nnc(-n4cccc4)s3)CC2)cc1`?
PI4K2A inh: 2; RGS4 inh: -43%

How did COc1ccc(CCNC(=O)CCCn2c(=O)c3ccccc3n(CC(=O)Nc3c(C)cc(C)cc3C)c2=O)cc1OC do in these assays?
PI4K2A inh: 2; RGS4 inh: -8%

Results for Cc1ccc(NC(=O)CCC(=O)N/N=C/c2cc([N+](=O)[O-])ccc2O)cc1 ?
Six1-Eya2 blk: -87*; PI4K2A inh: 1; RGS4 inh: -20%; CtBP-E1A blk: -65*; Eya2 inh: 1%; USP2a inh: 3%

How did CCOC(=O)c1sc2nccc(OC)c2c1N=CNOC do in these assays?
Six1-Eya2 blk: -19; PI4K2A inh: -59*; RGS4 inh: 43%; CtBP-E1A blk: 4; Eya2 inh: -9%; USP2a inh: 1%

Results for O=[N+]([O-])c1cc(F)c2cccnc2c1O ?
Six1-Eya2 blk: -88*; PI4K2A inh: inconclusive; RGS4 inh: -46%; Eya2 inh: 18%; USP2a inh: -1%

How did CCC(=O)NC(c1ccc(C)cc1)c1ccc2cccnc2c1O (stereo unspecified) do in these assays?
Six1-Eya2 blk: -89*; PI4K2A inh: 6; RGS4 inh: -52%; CtBP-E1A blk: -90*; Eya2 inh: inconclusive; USP2a inh: -4%

How did CC1(C(=O)O)CCC(C(=O)NNC(=O)c2ccccc2Cl)C1(C)C (stereo unspecified) do in these assays?
Six1-Eya2 blk: 0; PI4K2A inh: -1; RGS4 inh: 17%; CtBP-E1A blk: -65*

What do the screens show for `CCOC(=O)[C@@]12CN(C(=O)OC(C)(C)C)CC=C1N(Cc1ccc(OC)cc1)C(=O)[C@H]2CC(=O)N1CCOCC1`?
PI4K2A inh: 4

How did CCOC(=O)C1=C(C)OC2(O)c3ccccc3C(=O)C12O (stereo unspecified) do in these assays?
Six1-Eya2 blk: -4; PI4K2A inh: -52*; RGS4 inh: -17%; Eya2 inh: 3%; USP2a inh: 1%

What do the screens show for `O=C(N/N=C/c1cc([N+](=O)[O-])ccc1O)c1ccc2c(c1)OCCO2`?
Six1-Eya2 blk: -81*; PI4K2A inh: -4; RGS4 inh: -19%; CtBP-E1A blk: 0; Eya2 inh: 2%; USP2a inh: 2%

What do the screens show for `Cc1c(NC(=O)Nc2ccccc2C(F)(F)F)sc2nc3n(c(=O)c12)CCC(C)CC3` (stereo unspecified)?
PI4K2A inh: -3; RGS4 inh: -8%

How did CCN(CC)C(=O)c1sc2nc(Cc3ccccc3)[nH]c(=O)c2c1C do in these assays?
Six1-Eya2 blk: 2; PI4K2A inh: -2; RGS4 inh: inconclusive; CtBP-E1A blk: 0; Eya2 inh: 2%; USP2a inh: 3%

What do the screens show for `O=C1C=C(NCCc2cc(Br)c(O)c(Br)c2)C(=O)c2ncccc21`?
Six1-Eya2 blk: -86*; PI4K2A inh: inconclusive; RGS4 inh: inconclusive; CtBP-E1A blk: -92*

Compound activity: PubChem BioAssay, National Center for Advancing Translational Sciences (NCATS)
